Results filed as inconclusive are left out. Activity calls are given as the source filed them. Calls follow the shape of the full dose curve. Numbered stars: 1 amine (or outer) side, 2 acyl side, 3 side chain; on linkers, the order of the positions; unused ones are H or OH. Bridge positions count the residues as written; N and C are the ends. Square brackets hold non-standard residues; d marks the D form. Peptide text beside a SMILES is read from it. * marks the point of attachment. ξ: configuration not given here. pTerphenylCO(4''-OnC5H11) = CCCCCOc1ccc(-c2ccc(-c3ccc(C(=O)*)cc3)cc2)cc1; ξOrn(4,5-diOH) = O=C(C(CC(O)C(O)N[*:3])N[*:1])[*:2]; ξhTyr(βξ-OH,γξ-OH) = NC(C(=O)O)C(O)C(O)c1ccc(O)cc1; ξPro(3ξ-OH,4ξ-Me) = CC1CNC(C(=O)O)C1O; Hyp = O=C(O)[CH]1C[CH](O)CN1
experiment: Primary qHTS for inhibitors of MERS-S pseudo-typed particle cell entry (AID 1479149); conditions: MERS-S pseudotyped particle entry, luciferase; series mostly up to 57.1 µM; activity change, negative = inhibition: at the top concentration; also: nearly all actives have a fitted effect of over 60% in size
% is scaled to controls: 0 for no effect and ±100 for the full control effect; potency is read from the fitted curve at half-maximal effect.

Compound	activity change, negative = inhibition	outcome	Potency
CC(=O)OC1C[C@H](O[C@@H]2C(O)C[C@H](O[C@@H]3C(O)C[C@@H](OC4CC[C@]5(C)C(CCC6C5CC(O)[C@@]5(C)C(C7=CC(=O)OC7)CC[C@@]65O)C4)OC3C)OC2C)O[C@H](C)[C@H]1O[C@H]1OC(CO)C(O)C(O)C1O (stereo partly drawn)	-93.3% (inactive)	–	–
Nc1nc(NC2CC2)c2ncn([C@H]3C=C[C@@H](CO)C3)c2n1	–	inactive	–
CCCCC(O)c1ccccc1 (stereo not drawn)	–	inactive	–
CC(=O)O[C@H]1C[C@@H]2CC[C@@H]3[C@H](CC[C@@]4(C)[C@H]3C[C@H](N3CC[N+](C)(C)CC3)[C@@H]4OC(C)=O)[C@@]2(C)C[C@@H]1N1CC[N+](C)(C)CC1	–	inactive	–
C=CC(=O)N1CCCC(n2nc(-c3ccc(Oc4ccccc4)cc3)c3c(N)ncnc32)C1 (stereo not drawn)	–	inactive	–
CCCCCOc1ccc(-c2ccc(-c3ccc(C(=O)NC4CC(O)C(O)NC(=O)C5C(O)C(C)CN5C(=O)C(C(C)O)NC(=O)C(C(O)C(O)c5ccc(O)cc5)NC(=O)C5CC(O)CN5C(=O)C(C(C)O)NC4=O)cc3)cc2)cc1 (stereo not drawn) ({pTerphenylCO(4''-OnC5H11)}-[ξOrn(4,5-diOH)]T[Hyp][ξhTyr(βξ-OH,γξ-OH)]T[ξPro(3ξ-OH,4ξ-Me)]; lactam 1-C; configuration not given here)	–	–	11.2 µM (active)
COc1cc([C@@H]2c3cc4c(cc3C(O[C@@H]3O[C@@H]5CO[C@@H](c6cccs6)OC5[C@H](O)[C@H]3O)C3COC(=O)[C@@H]32)OCO4)cc(OC)c1O (stereo partly drawn)	-81% (inactive)	–	–
C[C@H]1O[C@@H](O[C@H]2[C@@H](O)C[C@H](O[C@H]3[C@@H](O)C[C@H](O[C@H]4CC[C@@]5(C)[C@H](CC[C@@H]6[C@@H]5C[C@@H](O)[C@]5(C)[C@@H](C7=CC(=O)OC7)CC[C@]65O)C4)O[C@@H]3C)O[C@@H]2C)C[C@H](O)[C@@H]1O	-92.8% (inactive)	–	–
CN1c2c(nc(N)[nH]c2=O)NC[C@@H]1CNc1ccc(C(=O)N[C@@H](CCC(=O)O)C(=O)O)cc1	–	inactive [at 5.34 µM]	–
CC[C@@]1(O)C(=O)OCc2c1cc1n(c2=O)Cc2cc3c([N+](=O)[O-])cccc3nc2-1	-27.5% [at 114 µM] (inactive)	–	–
COc1cc2c(cc1O)CCN[C@]21CS[C@@H]2c3c(OC(C)=O)c(C)c4c(c3[C@H](COC1=O)N1[C@@H]2[C@H]2c3c(cc(C)c(OC)c3O)C[C@@H]([C@@H]1O)N2C)OCO4	-71.9% [at 11.4 µM] (inactive)	–	–
CN(C)C/C=C/C(=O)Nc1cc2c(Nc3ccc(F)c(Cl)c3)ncnc2cc1OC1CCOC1 (stereo not drawn)	–	–	14.1 µM (active)
CC(=O)OC1CC(OC2C(O)CC(OC3C(O)CC(OC4CCC5(C)C(CCC6C5CCC5(C)C(C7=CC(=O)OC7)CCC65O)C4)OC3C)OC2C)OC(C)C1O (stereo not drawn)	-95.1% (inactive)	–	–
C[C@H]1CC[C@@H]2[C@@H](C)[C@H]3[C@H](C[C@H]4[C@@H]5CC=C6C[C@@H](O[C@@H]7O[C@H](CO)[C@H](O)[C@H](O[C@@H]8O[C@H](CO)[C@@H](O)[C@H](O)[C@H]8O)[C@H]7O[C@@H]7O[C@@H](C)[C@H](O)[C@@H](O)[C@H]7O)CC[C@]6(C)[C@H]5CC[C@]34C)N2C1	–	inactive	–
OCCOc1ccc(/C(=C(/CCCl)c2ccccc2)c2ccccc2)cc1	–	inactive	–
N[C@H](Cc1cnc[nH]1)C(=O)O	–	inactive	–
CC(C)C[C@H](NC(=O)CNC(=O)c1cc(Cl)ccc1Cl)B1OC(=O)C(CC(=O)O)(CC(=O)O)O1	–	–	1.26 µM (active)
C[C@@H](c1nc(-c2ccc(C#N)cc2)cs1)[C@](O)(Cn1cncn1)c1cc(F)ccc1F	–	–	10 µM (active)
C/C(O)=C(\C#N)C(=O)Nc1ccc(C(F)(F)F)cc1	–	inactive	–
Cc1cc(-c2ccc(N=Nc3ccc4c(S(=O)(=O)O)cc(S(=O)(=O)O)c(N)c4c3O)c(C)c2)ccc1N=Nc1ccc2c(S(=O)(=O)O)cc(S(=O)(=O)O)c(N)c2c1O	-3.94% (inactive)	–	–
CNC(C)C(O)c1ccccc1 (stereo not drawn)	–	inactive	–
CNCc1cc(-c2ccccc2F)n(S(=O)(=O)c2cccnc2)c1	–	inactive	–
CCCOc1ccc2nc(NC(=O)OC)sc2c1	–	inactive	–
CCN(CC)C(=O)[C@]1(c2ccccc2)C[C@H]1CN	–	inactive	–
CCCCCCCC/C=C/CCCCCCCC(=O)O	–	inactive	–

experiment: Primary qHTS for Vero E6 cytotoxicity: counterscreen for inhibitors of SARS-S pseudo-typed particle cell entry (AID 1479150); conditions: cell viability; series mostly up to 57.1 µM; activity change, negative = cytotoxicity: at the top concentration

Compound	activity change, negative = cytotoxicity	outcome	Potency
CCc1cc2c(cc1CC)CC(NC[C@H](O)c1ccc(O)c3[nH]c(=O)ccc13)C2	-2.56% (inactive)	–	–
COc1ccc2c(c1)OC(C)(C)C(c1ccccc1)C2c1ccc(OCCN2CCCC2)cc1 (stereo not drawn)	–	inactive	–
CCCCC(O)c1ccccc1 (stereo not drawn)	2.5% (inactive)	–	–
CC(=O)O[C@H]1C[C@@H]2CC[C@@H]3[C@H](CC[C@@]4(C)[C@H]3C[C@H](N3CC[N+](C)(C)CC3)[C@@H]4OC(C)=O)[C@@]2(C)C[C@@H]1N1CC[N+](C)(C)CC1	–	inactive	–
C=CC(=O)N1CCCC(n2nc(-c3ccc(Oc4ccccc4)cc3)c3c(N)ncnc32)C1 (stereo not drawn)	-1.11% (inactive)	–	–
CCCCCOc1ccc(-c2ccc(-c3ccc(C(=O)NC4CC(O)C(O)NC(=O)C5C(O)C(C)CN5C(=O)C(C(C)O)NC(=O)C(C(O)C(O)c5ccc(O)cc5)NC(=O)C5CC(O)CN5C(=O)C(C(C)O)NC4=O)cc3)cc2)cc1 (stereo not drawn) ({pTerphenylCO(4''-OnC5H11)}-[ξOrn(4,5-diOH)]T[Hyp][ξhTyr(βξ-OH,γξ-OH)]T[ξPro(3ξ-OH,4ξ-Me)]; lactam 1-C; configuration not given here)	-16.1% [at 26.4 µM] (inactive)	–	–
CN1c2c(nc(N)[nH]c2=O)NC[C@@H]1CNc1ccc(C(=O)N[C@@H](CCC(=O)O)C(=O)O)cc1	–	inactive [at 5.34 µM]	–
CN(C)C/C=C/C(=O)Nc1cc2c(Nc3ccc(F)c(Cl)c3)ncnc2cc1OC1CCOC1 (stereo not drawn)	–	–	10 µM (active)
OCCOc1ccc(/C(=C(/CCCl)c2ccccc2)c2ccccc2)cc1	–	inactive	–
N[C@H](Cc1cnc[nH]1)C(=O)O	–	inactive	–
CO[C@H]1C[C@@H]2CC[C@@H](C)[C@@](O)(O2)C(=O)C(=O)N2CCCC[C@H]2C(=O)O[C@H]([C@@H](C)C[C@@H]2CC[C@@H](O)[C@H](OC)C2)CC(=O)[C@H](C)/C=C(\C)[C@@H](O)[C@@H](OC)C(=O)[C@H](C)C[C@H](C)/C=C/C=C/C=C/1C	-13.8% (inactive)	–	–
CCCCCCCCC=CCCCCCCCC(=O)NCCOC(=O)CC(C(=O)O)S(=O)(=O)O (stereo not drawn)	-16.7% (inactive)	–	–
CNC(C)C(O)c1ccccc1 (stereo not drawn)	–	inactive	–
CC1(S(=O)(=O)O)CC(=O)c2ccccc2C1=O (stereo not drawn)	-0.195% (inactive)	–	–
CNCc1cc(-c2ccccc2F)n(S(=O)(=O)c2cccnc2)c1	4.49% (inactive)	–	–
CCN(CC)C(=O)[C@]1(c2ccccc2)C[C@H]1CN	2.47% (inactive)	–	–
CCCCCCCC/C=C/CCCCCCCC(=O)O	–	inactive	–
C(=C\c1ccncc1)/c1ccccc1	-15.1% [at 114 µM] (inactive)	–	–
